Compound activity deposited in PubChem BioAssay by The Scripps Research Institute Molecular Screening Center.
pPAFAH inh – inhibitors of human plasma PAF acetylhydrolase (pPAFAH); Q13093; recombinant pPAFAH, FP-rhodamine probe fluorescence polarization; inhibition, % at 3.39 µM; 1.5% of 330,000 active; AID 463082;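 active = inhibition above the mean inhibition across the screen plus 3 SD, cut at about 25% in these data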;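 also: inhibitors block binding of the rhodamine activity-based probe so polarization drops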
PAFAH1B3 inh – blocks human PAF acetylhydrolase 1B catalytic subunit 3. Q15102. AID 492972. inhibition, % at 3.39 µM. 0.28% of 340,000 active. recombinant PAFAH1B3, FP-rhodamine probe, fluorescence polarization;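 active = inhibition above the screen-wide average of all tested compounds plus 3 SD, cut at about 25% in these data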
PP5 primary – inhibitors of human protein phosphatase 5 (PP5); P53041; purified PP5c, OMFP substrate fluorescence; inhibition, % at 6.7 µM; 0.18% of 320,000 active; AID 1987;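 active = inhibition above the campaign's mean inhibition across all tested compounds plus 3 SD, cut at about 9.5% in these data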
Target sequence (P53041 whole entry, looked up): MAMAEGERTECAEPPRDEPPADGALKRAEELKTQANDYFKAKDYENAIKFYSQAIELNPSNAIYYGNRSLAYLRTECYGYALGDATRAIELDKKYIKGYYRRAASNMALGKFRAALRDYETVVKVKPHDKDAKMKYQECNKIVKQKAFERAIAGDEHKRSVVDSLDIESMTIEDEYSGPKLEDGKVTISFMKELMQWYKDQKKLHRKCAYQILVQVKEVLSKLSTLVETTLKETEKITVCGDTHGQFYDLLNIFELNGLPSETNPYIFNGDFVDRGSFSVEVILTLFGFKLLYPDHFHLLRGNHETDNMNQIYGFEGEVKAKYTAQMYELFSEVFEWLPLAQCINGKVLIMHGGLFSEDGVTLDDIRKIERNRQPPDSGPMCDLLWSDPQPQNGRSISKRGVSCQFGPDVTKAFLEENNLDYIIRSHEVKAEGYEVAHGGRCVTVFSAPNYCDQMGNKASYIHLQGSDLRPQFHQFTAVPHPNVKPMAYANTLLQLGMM
PAFAH1B2 inh – PAFAH1B2 (human) inhibition; P68402; recombinant PAFAH1B2, FP-rhodamine activity probe, fluorescence polarization; inhibition, % at 3.39 µM; 1.2% of 340,000 active;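 active = inhibition above the mean of all tested compounds plus 3 SD, cut at about 24% in these data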
Fh CTSL1 inh – cathepsin L1 inhibition, PFM18AAP counter-screen; recombinant F. hepatica cathepsin L1, Z-Leu-Arg-MCA fluorescence; inhibition, % at 5.96 µM; 0.49% of 300,000 active; AID 1906;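 active = inhibition above the mean of all tested compounds plus 3 SD, set per screening campaign, cut at about 17% in these data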
PAFAH2 FP inh – PAFAH2 (human) inhibition. AID 492956. inhibition, % at 3.39 µM. Q99487. recombinant PAFAH2, FP-rhodamine activity probe, fluorescence polarization. 0.99% of 340,000 active;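 active = inhibition above the mean over all tested compounds plus 3 SD, cut at about 30% in these data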;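 also: inhibitors block probe labeling of enzyme so polarization drops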
PAFAH2 FP conf – confirmation of human PAFAH2 inhibitors | shares compounds with PAFAH2 FP inh | recombinant PAFAH2, FP-rhodamine activity probe, fluorescence polarization | inhibition, % at 3.39 µM | 65% of 2,300 active | AID 493030;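 active = mean inhibition over three repeats above a set limit taken from the earlier primary screen, cut at about 30% in these data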;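 also: inhibitor blocks binding of rhodamine activity probe so polarization falls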
A number is an active result; – = inactive; · = no result given. Shown are actives, neighbours in structure and some others; about 3% of the full set was active somewhere.

SMILES	pPAFAH inh	PAFAH1B3 inh	PP5 primary	PAFAH1B2 inh	Fh CTSL1 inh	PAFAH2 FP inh	PAFAH2 FP conf
N#CCC(=O)Nc1ccc(C(=O)OCC(=O)NC2CCCCCC2)cc1	–	–	–	–	·	83	84
N/C(=N\OC(=O)c1cccs1)C1(c2ccc(Cl)cc2Cl)CC1	–	–	–	–	–	58	30
COC(=O)C(Cc1ccc(O)cc1)NC(=O)Cn1cc(C)c(=O)[nH]c1=O (configuration not stated)	·	–	·	–	·	–	·
CCN(CC)c1ccc(C(=O)O)cc1	–	–	–	–	–	–	·
Nc1cc(Cl)ccc1C(=O)OCC(=O)NC1CCCCC1	–	–	–	–	–	33	31
O=C(CSc1nc2scc(-c3ccco3)c2c(=O)n1-c1ccccc1)N1CCOCC1	–	–	–	–	–	–	·
O=c1oc2cc(O)c(Cl)cc2c2ccccc12	–	–	–	–	–	–	·
O=C1CCCC2=C1C(c1ccc(O)c(O)c1)c1c(ccc3ncccc13)N2 (configuration not stated)	–	·	–	·	–	·	·
O=C(NCCO)C(=O)c1c(-c2ccc(Cl)cc2)cc2ccccn12	–	–	–	–	–	–	·
COc1ccccc1NC(=O)c1cc2c(CO)cnc(C)c2oc1=Nc1cc(OC)c(OC)c(OC)c1	–	–	–	–	–	–	·
O=C(O)CN=C(NS(=O)(=O)c1ccc(Cl)cc1)c1ccc(F)cc1	–	–	–	–	–	–	·
Cc1ccc(-c2nc(SCC(=O)N(C)c3c(N)n(Cc4ccccc4)c(=O)[nH]c3=O)n[nH]2)cc1	–	–	–	–	–	–	·
COc1ccc(CCNc2ncnc3c2nnn3Cc2ccccc2)cc1OC	–	–	–	–	–	–	·
Cc1ccc(C(=O)OCc2nnc(-c3ccccc3)o2)s1	–	–	–	–	–	81	73
CN(C)c1ccc(/C=C(/NC(=O)c2ccccc2)C(=O)N2CCCC2)cc1	–	–	–	–	–	–	·
CSc1ccccc1C(=O)N(C)Cc1ccccc1	–	–	–	–	–	–	·
O=C(COC(=O)C1CC2C=CC1C2)Nc1cccc(S(=O)(=O)N2CCCCC2)c1 (configuration not stated)	–	–	–	–	–	53	41
O=C(COC(=O)c1ccc(Br)cc1)NC1CCCC1	–	–	–	–	–	67	69
CN(Cc1ccc(F)cc1)C(=O)c1cccc(OCc2ccccc2)c1	–	–	–	–	–	–	·
O=C(OCc1nnc(-c2ccc(Cl)cc2)o1)c1ccc(O)cc1	–	–	–	–	–	75	68
COc1ccccc1C(=O)N/C(=C\c1cn(S(=O)(=O)N(C)C)c2ccccc12)C(=O)N1CCOCC1	–	–	–	–	–	–	·
O=C(COC(=O)c1ccc(O)cc1)NCCCc1ccccc1	·	–	·	–	·	32	–
Cc1cc(C(=O)NN=C2CC(=O)CC(C)(C)C2)c(C)o1	–	–	·	–	·	–	·
CCOC(=O)Cc1c(C)nc2c(-c3cccc(Br)c3)cnn2c1C	–	–	–	–	–	–	·
Cc1ccc(OCCNC(=O)c2ccccc2F)cc1	–	–	–	–	–	–	·
SMILES	pPAFAH inh	PAFAH1B3 inh	PP5 primary	PAFAH1B2 inh	Fh CTSL1 inh	PAFAH2 FP inh	PAFAH2 FP conf
O=C(COC(=O)c1cc(Br)ccc1Cl)NC1CCCC1	–	–	–	–	–	34	30
CCOC(=O)Cc1csc(SCC(=O)Nc2nccs2)n1	–	–	–	–	–	–	·
O=C(Nc1ccccn1)c1ccc(S(=O)(=O)N2CCCC2)cc1	–	–	–	–	–	–	·
CCOc1ncccc1C(=O)OCc1nnc(-c2ccccc2)o1	–	–	–	–	–	47	45
O=C(COC(=O)c1ccc([N+](=O)[O-])cc1Cl)NCc1ccco1	–	–	–	–	·	–	·
Cc1ccc2ncccc2c1NC(=S)NC(=O)c1ccccc1	–	–	–	–	–	–	·
Cc1oc(-c2ccccc2)nc1C(=O)Nc1nccs1	–	–	–	–	–	32	–
O=C(O)CN=C(NS(=O)(=O)c1ccc(Cl)cc1)c1ccccc1	–	–	–	–	–	35	–
O=C(Nc1ncccn1)c1ccc([N+](=O)[O-])o1	–	–	–	–	–	78	67
O=C(COC(=O)C1CC2C=CC1C2)Nc1cccc(S(=O)(=O)N2CCCCCC2)c1 (configuration not stated)	–	–	–	–	–	36	–
Cc1ccc(CNC(=O)COC(=O)CN2C(=O)C3CC=CCC3C2=O)cc1 (configuration not stated)	–	–	·	–	·	37	–
Cc1ccc(C(=O)OCC(=O)NCC(F)(F)F)cc1C	–	–	–	–	–	53	50
CCOc1ccc(C(=O)OCc2nnc(-c3cccs3)o2)cc1OC	–	–	–	–	–	85	79
CCc1ccc(Nc2n[n+](-c3ccccc3)c(-c3ccc(OCc4ccccc4)cc3)s2)cc1	–	–	–	–	–	–	·
O=c1cc(-c2ccco2)nc(SCc2cccc(Cl)c2)[nH]1	–	–	–	–	–	32	–
CCOC(=O)c1nnn(-c2nonc2-n2cccc2)c1CCl	–	–	–	–	–	31	44
Cc1ccc(C(=O)OCC(=O)NCCc2ccccc2)cc1C	–	–	–	–	·	57	33
O=C(CCc1ccc(S(=O)(=O)NCc2ccccc2)cc1)NCC1CCCO1 (configuration not stated)	–	–	–	–	–	–	·
CCCCC1=NN2C(=N)CC(=O)N=C2S1	–	–	–	–	–	33	–
COc1ccc(C(=O)Nc2cc(C)nn2-c2ccc(C)cc2)cc1	–	–	–	–	–	–	·
COC(=O)c1sc(S(=O)(=O)N2CCCCC2C)c(C(=O)OC)c1C (configuration not stated)	–	–	–	–	·	–	·
Cc1cccc(-n2c(=O)c3ccccc3n3c(=S)[nH]nc23)c1C	–	–	–	–	–	–	·
Cc1ccsc1C(=O)N(C)C1CCS(=O)(=O)C1 (configuration not stated)	–	–	–	–	·	–	·
O=C(N/N=C/c1ccc(O)c(O)c1)N/N=C/c1ccc(O)c(O)c1	·	–	·	–	·	31	–
O=C(OCc1nnc(-c2ccccc2)o1)c1ccco1	–	–	–	–	–	45	42
Cc1nn(Cc2ccccc2)c(Cl)c1C(=O)OCc1nnc(-c2ccccc2)o1	–	–	–	–	–	32	–
O=C(OCc1nnc(-c2ccccc2)o1)c1ccc2c(c1)OCO2	–	–	–	–	–	58	60
CCOC(=O)c1cc(C#N)c(SCC(=O)c2cc(C#N)c(SC)nc2C)[nH]c1=O	–	–	–	–	–	–	·
CCOc1ccc(C(=O)NCC(=O)OCc2nnc(-c3ccccc3)o2)cc1OCC	–	–	–	–	·	60	53
